Results filed as inconclusive are left out. The source made the active and inactive calls. Unless noted, calls come from the whole dose curve; as a rule, active = well fitted curve in the direction sought with a large enough effect in the repeat runs; inconclusive = weak or mixed curves; inactive = no such curve, though single readings can be large; an effect the other way counts as inactive or inconclusive.
Columns and labels:
[1] = target: Luciferin 4-monooxygenase (Photinus pyralis) (UniProt P08659); assay: qHTS assay to identify small molecule inhibitors of firefly luciferase (AID 1224835); note: nearly all actives have a fitted effect of over 25% in size
Method in brief: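 Quantitative HTS format; KM concentrations of both substrates. Purified P. pyralis FLuc activity quantified from luminescence images.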

[2] = qHTS assay to identify small molecule agonists of the constitutive androstane receptor (CAR) signaling pathway - cell viability counter screen (AID 1224836); note: nearly all actives have a fitted effect of over 45% in size
Method in brief: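 Cells were seeded and incubated 4 hrs. Compounds were added across 15 concentrations together with PK11195 at 0.75 uM final. Plates were incubated 23 hrs at 37 C. CellTiter-Fluor was added and fluorescence measured.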

[3] = qHTS assay to identify small molecule antagonists of the constitutive androstane receptor (CAR) signaling pathway - cell viability counter screen (AID 1224837); note: nearly all actives have a fitted effect of over 45% in size
Method in brief: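 Cytotoxicity counter-screen: CellTiter-Fluor fluorescence after 23 h compound exposure (15-point qHTS) in double-stable HepG2-CYP2B6-hCAR cells, with 50 nM CITCO added.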

[4] = target: Nuclear receptor subfamily 1 group I member 3 (Homo sapiens) (UniProt Q14994); assay: qHTS assay to identify small molecule antagonists of the constitutive androstane receptor (CAR) signaling pathway (AID 1224838);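 note: HepG2 cells stably expressing hCAR with CYP2B6 luciferase reporter stimulated by CITCO; nearly all actives have a fitted effect of over 40% in size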
Method in brief: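 Antagonism measured as luciferase signal (ONE-Glo, 30 min, room temperature) in CAR-stimulated cells: HepG2-CYP2B6-hCAR double-stable line exposed 24 hr at 37 C to compound in a 15-point series plus 50 nM CITCO.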

[5] = qHTS assay to identify small molecule antagonists of the estrogen related receptor signaling pathway with the pleiotropic PPARgamma coactivator (PGC) from Tox21 10K library - cell viability counter screen (AID 1224840; active = well fitted cell-killing curve with a large enough effect in the repeat runs, not every such curve was filed as active; note: nearly all actives have a fitted effect of over 40% in size)
Method in brief: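 Counter-screen for cytotoxicity: after 17.5 h compound exposure at 37 C, CellTiter-Fluor reagent added to PGC/ERR cells for 30 min and fluorescence read. Cells were seeded at 2,000 per well 6 h before dosing.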

[6] = target: Thyrotropin receptor (Homo sapiens) (UniProt P16473); assay: qHTS assay to identify small molecule agonists of the thyroid stimulating hormone receptor (TSHR) signaling pathway (AID 1224843; calls by dose curve; note: nearly all actives have a fitted effect of over 45% in size)
Method in brief: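 Using 15 concentrations per compound in triplicate, cAMP production was monitored in TSHR-HEK293 cells after 30 min compound incubation at RT; HTRF reagents followed, with fluorescence intensity recorded after 1 h.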

[7] = qHTS assay to identify small molecule agonists of the hypoxia (HIF-1) signaling pathway - cell viability counter screen (AID 1224844; calls by dose curve; note: nearly all actives have a fitted effect of over 50% in size)
Method in brief: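 Cytotoxicity measured by CellTiter-Glo ATP luminescence in the wells also read for beta-lactamase signal. Cells were HRE-bla ME-180 (2,000/well, 0.5% dialyzed FBS), exposed to compounds for 17 h at 37C.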

[8] = qHTS assay to identify small molecule agonists of the hypoxia (HIF-1) signaling pathway (AID 1224846; active = well fitted activation curve with a large enough effect in the signal ratio in the repeat runs, not every such curve was filed as active; the % refers to the signal ratio)
Method in brief: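 Compounds added to ME-180 cells carrying hypoxia-response-element beta-lactamase reporter (0.5% dialyzed FBS, 5 h preplating), 17 h at 37C; agonist activity detected by CCF4-AM B/G FRET read-out.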

[9] = qHTS assay to identify small molecule agonists of H2AX - cell viability counter screen (AID 1224847; calls by dose curve; note: top concentration of the series differs between compounds; nearly all actives have a fitted effect of over 30% in size)
Method in brief: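 Cytotoxicity counter screen in wild-type CHO-K1 cells: a 3 hr compound treatment at 37C across 15 concentrations, followed by CellTiter-Glo luminescence to gauge viable cells.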

[10] = qHTS RealTime-Glo MT Cell Viability Assay in HepG2 cells - 24 hour (AID 1224867); note: nearly all actives have a fitted effect of over 50% in size
Method in brief: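 Viability was tracked continuously by NanoLuc luminescence from prosubstrate reduced by living HepG2 cells, at successive time points over 40 h of compound exposure. Cells with reagent were preincubated 5 h at 37 °C before compound addition.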

[11] = qHTS RealTime-Glo MT Cell Viability Assay in HEK293 cells - 32 hour (AID 1224868); note: top concentration of the series differs between compounds; nearly all actives have a fitted effect of over 50% in size
Method in brief: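 Viability tracked continuously by luminescence as live cells reduce a prosubstrate for NanoLuc; HEK293 cells preincubated 5 h, compound-treated at 37 C, and read at 0, 8, 16, 24, 32 and 40 h.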

[12] = A CellTox Green Cytotoxicity Assay to monitor cytotoxicity in HEK293 cells - 0 hour (AID 1224869); note: nearly all actives have a fitted effect of over 50% in size
Method in brief: (§1)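 Fluorescence from a DNA-binding dye excluded by viable cells was measured repeatedly in the same HEK293 wells (600 cells/well) during continuous compound exposure at 37 C. Each assay gives one read point: 0, 8, 16, 24, 32 or 40 h.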

[13] = qHTS RealTime-Glo MT Cell Viability Assay in HepG2 cells - 40 hour (AID 1224870); note: nearly all actives have a fitted effect of over 50% in size
Method in brief: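 HepG2 cells mixed with RealTime-Glo MT reagents (NanoLuc plus cell-permeant prosubstrate) were seeded at 600 cells/well, incubated 5 h at 37 C/5% CO2, then pinned with compounds in DMSO; nonlytic luminescence tracked viability during 40 h treatment.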

[14] = A CellTox Green Cytotoxicity Assay to monitor cytotoxicity in HEK293 cells - 40 hour (AID 1224871); note: nearly all actives have a fitted effect of over 45% in size
Method in brief: as §1

[15] = qHTS assay to identify small molecule antagonists of the estrogen related receptor signaling pathway with the pleiotropic PPARgamma coactivator (PGC) from Tox21 10K library (AID 1224841; call rule not given here)
Method in brief: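 Luminescence (One-Glo, 30 min at room temperature) after 18 h compound treatment at 37 C of PGC/ERR reporter cells plated at 2,000 cells/well and settled 6 h beforehand.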

[16] = qHTS assay to identify small molecule agonists of the estrogen related receptor signaling pathway with the pleiotropic PPARgamma coactivator (PGC) from Tox21 10K library (AID 1224842); note: nearly all actives have a fitted effect of over 15% in size
Method in brief: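 PGC/ERR reporter cells (NTP line) were seeded 2,000 per well, rested 6 h at 37 C/5% CO2, then pin-dosed with compounds in DMSO for 18 h at 37 C; luciferase read by One-Glo luminescence after 30 min at room temperature.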

[17] = qHTS assay to identify small molecule agonists of H2AX (AID 1224845; active = well fitted activation curve with a large enough effect in the signal ratio in the repeat runs, not every such curve was filed as active; the % refers to the signal ratio)
Method in brief: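 Wild-type CHO-K1 cells plated overnight, then exposed 3 hr at 37C to compounds at 15 concentrations (0.76% DMSO). Lysed, then HTRF anti-pH2AX(S139)-cryptate/anti-H2AX-d2 detection after 24 hr at room temperature; emissions 665 and 620 nm.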

[18] = qHTS assay to identify small molecule antagonists of the estrogen related receptor (ERR) signaling pathway from Tox21 library (AID 1224848); note: nearly all actives have a fitted effect of over 50% in size; note: potency is the fitted concentration of half-maximal effect
Method in brief: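 Tox21 10K compounds in DMSO tested for ERR pathway antagonism in NTP's ERR cell line; 18 h, 37 C exposure; ONE-Glo luminescence.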

[19] = qHTS assay to identify small molecule agonists of the estrogen related receptor (ERR) signaling pathway from Tox21 library (AID 1224849; calls by dose curve; note: nearly all actives have a fitted effect of over 15% in size); conditions: ERR reporter cell line, ONE-Glo luciferase, 18 h; at 92.4 µM (top of the series) unless noted
Method in brief: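 Luminescent agonist read-out (One-Glo, 30-minute room-temperature incubation) following 18-hour compound treatment at 37 C of the ERR cell line, which had been plated 6 hours before dosing.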

[20] = target: Nuclear receptor subfamily 1 group I member 3 (Homo sapiens) (UniProt Q14994); assay: qHTS assay to identify small molecule agonists of the constitutive androstane receptor (CAR) signaling pathway (AID 1224839);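 note: HepG2 cells stably carrying human CAR and a CYP2B6 luciferase reporter; nearly all actives have a fitted effect of over 15% in size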
Method in brief: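 Cells were plated and incubated 4 hrs, then dosed with compounds at 15 concentrations. PK11195 was added to 0.75 uM final. After 24 hrs at 37 C, luciferase luminescence was measured.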
% is set by controls: 0 for no effect and ±100 for the full control effect.

Sequence of Thyrotropin receptor (Homo sapiens) (P16473 whole entry, looked up): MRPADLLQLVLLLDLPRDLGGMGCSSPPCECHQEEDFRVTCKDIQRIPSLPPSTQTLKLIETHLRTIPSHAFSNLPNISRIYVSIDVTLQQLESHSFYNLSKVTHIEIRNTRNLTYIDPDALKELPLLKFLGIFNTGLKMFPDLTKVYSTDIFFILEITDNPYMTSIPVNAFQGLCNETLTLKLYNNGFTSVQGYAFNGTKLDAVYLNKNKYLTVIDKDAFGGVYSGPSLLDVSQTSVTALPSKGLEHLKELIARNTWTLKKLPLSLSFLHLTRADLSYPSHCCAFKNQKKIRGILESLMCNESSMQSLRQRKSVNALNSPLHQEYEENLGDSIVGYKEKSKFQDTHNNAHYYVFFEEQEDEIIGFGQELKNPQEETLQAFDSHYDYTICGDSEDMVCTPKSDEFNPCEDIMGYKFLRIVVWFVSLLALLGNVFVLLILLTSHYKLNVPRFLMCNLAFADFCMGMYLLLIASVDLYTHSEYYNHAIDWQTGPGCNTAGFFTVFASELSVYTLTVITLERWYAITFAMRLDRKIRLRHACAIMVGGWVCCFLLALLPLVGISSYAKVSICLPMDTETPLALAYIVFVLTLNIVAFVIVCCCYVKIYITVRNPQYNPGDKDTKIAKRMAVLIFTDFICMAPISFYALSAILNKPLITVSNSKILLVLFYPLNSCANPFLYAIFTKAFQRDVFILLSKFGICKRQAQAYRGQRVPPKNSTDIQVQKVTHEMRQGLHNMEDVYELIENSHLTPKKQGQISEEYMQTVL
Sequence of Luciferin 4-monooxygenase (Photinus pyralis) (P08659 whole entry, looked up): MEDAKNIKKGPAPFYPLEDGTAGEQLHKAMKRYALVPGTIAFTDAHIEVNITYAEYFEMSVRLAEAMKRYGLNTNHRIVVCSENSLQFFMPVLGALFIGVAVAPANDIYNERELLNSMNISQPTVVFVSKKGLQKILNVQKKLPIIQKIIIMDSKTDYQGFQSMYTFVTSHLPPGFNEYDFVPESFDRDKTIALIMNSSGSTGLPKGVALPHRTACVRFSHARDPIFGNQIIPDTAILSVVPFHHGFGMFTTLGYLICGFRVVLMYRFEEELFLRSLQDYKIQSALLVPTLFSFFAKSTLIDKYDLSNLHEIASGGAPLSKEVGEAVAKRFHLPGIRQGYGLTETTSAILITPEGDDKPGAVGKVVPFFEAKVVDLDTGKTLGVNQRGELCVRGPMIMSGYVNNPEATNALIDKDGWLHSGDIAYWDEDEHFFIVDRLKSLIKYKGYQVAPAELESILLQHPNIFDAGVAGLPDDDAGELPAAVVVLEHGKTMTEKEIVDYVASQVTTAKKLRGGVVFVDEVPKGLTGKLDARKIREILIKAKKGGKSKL
Sequence of Nuclear receptor subfamily 1 group I member 3 (Homo sapiens) (Q14994 whole entry, looked up): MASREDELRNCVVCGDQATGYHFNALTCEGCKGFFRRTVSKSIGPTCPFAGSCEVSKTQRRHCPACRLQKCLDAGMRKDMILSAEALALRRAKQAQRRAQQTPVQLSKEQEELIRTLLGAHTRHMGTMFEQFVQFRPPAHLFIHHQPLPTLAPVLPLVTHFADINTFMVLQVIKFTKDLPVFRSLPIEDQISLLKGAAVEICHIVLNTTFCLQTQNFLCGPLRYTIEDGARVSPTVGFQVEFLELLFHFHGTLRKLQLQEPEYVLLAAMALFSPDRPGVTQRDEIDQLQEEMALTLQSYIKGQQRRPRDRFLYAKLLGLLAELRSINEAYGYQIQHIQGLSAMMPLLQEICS

CN1CCN(c2c(F)cc3c(=O)c(C(=O)O)cn4c3c2SCC4)CC1
inactive: Potency [1] | Potency [2] | Potency [3] | Potency [4] | Potency [5] | Potency [6] | Potency [7] | outcome [8] | Potency [9] | Potency [10] | Potency [11] | Potency [12] | Potency [13] | Potency [14]

NNS(=O)(=O)c1ccc(Oc2ccc(S(=O)(=O)NN)cc2)cc1
inactive: Potency [1] | Potency [2] | Potency [3] | Potency [5] | Potency [15] | Potency [16] | Potency [6] | Potency [7] | Potency [17] | outcome [8] | Potency [9] | Potency [18] | activity change, positive = activation [19] -13.2% | Potency [10] | Potency [11] | Potency [12] | Potency [13] | Potency [14]

CCCCC(=O)O[C@]1(C(=O)CO)[C@H](C)C[C@H]2[C@@H]3CCC4=CC(=O)C=C[C@]4(C)[C@@]3(F)[C@@H](O)C[C@@]21C
inactive: Potency [1] | Potency [2] | Potency [3] | Potency [5] | Potency [15] | Potency [16] | Potency [6] | outcome [8] | Potency [9] | Potency [18] | activity change, positive = activation [19] -4.32% [at 42.5 µM] | Potency [10] | Potency [11] | Potency [12] | Potency [13] | Potency [14]

CCOC(=O)c1ccccc1O
inactive: Potency [1] | Potency [2] | Potency [3] | Potency [5] | Potency [15] | Potency [16] | Potency [6] | outcome [8] | Potency [9] | Potency [18] | activity change, positive = activation [19] 1.87% [at 42.5 µM] | Potency [10] | Potency [11] | Potency [12] | Potency [13] | Potency [14]

CC(C)S
inactive: Potency [1] | Potency [2] | Potency [3] | Potency [5] | Potency [15] | Potency [16] | Potency [6] | Potency [7] | Potency [17] | outcome [8] | Potency [9] | Potency [18] | activity change, positive = activation [19] 3.07% | Potency [10] | Potency [11] | Potency [12] | Potency [13] | Potency [14]

N#Cc1ccc(C(c2ccc(C#N)cc2)n2cncn2)cc1
inactive: Potency [1] | Potency [2] | Potency [3] | Potency [5] | Potency [6] | Potency [7] | Potency [17] | outcome [8] | Potency [10] | Potency [11] | Potency [12] | Potency [13] | Potency [14]

Cc1c(N)cccc1N
inactive: Potency [1] | Potency [2] | Potency [3] | Potency [4] | Potency [5] | Potency [6] | Potency [7] | Potency [17] | outcome [8] | Potency [9] | Potency [10] | Potency [11] | Potency [12] | Potency [13] | Potency [14]

CS(=O)(=O)c1ccc([C@@H](O)[C@@H](CF)NC(=O)C(Cl)Cl)cc1
inactive: Potency [1] | Potency [2] | Potency [3] | Potency [20] | Potency [5] | Potency [6] | Potency [7] | Potency [17] | outcome [8] | Potency [9] | Potency [10] | Potency [11] | Potency [12] | Potency [14]

COc1cc(C)ccc1C(C)C
inactive: Potency [1] | Potency [2] | Potency [3] | Potency [5] | Potency [15] | Potency [16] | Potency [6] | Potency [7] | Potency [17] | outcome [8] | Potency [9] | Potency [18] | activity change, positive = activation [19] -0.104% | Potency [10] | Potency [11] | Potency [12] | Potency [13] | Potency [14]

O=C1CCN(c2ccccc2)N1
inactive: Potency [1] | Potency [2] | Potency [3] | Potency [4] | Potency [5] | Potency [15] | Potency [16] | Potency [7] | outcome [8] | Potency [9] | activity change, positive = activation [19] -36.4% | Potency [10] | Potency [11] | Potency [12] | Potency [13] | Potency [14]
active: Potency [18] 17.3 µM

CCCN(CCC)C(=O)C(CCC(=O)O)NC(=O)c1ccccc1 (stereo not given)
inactive: Potency [1] | Potency [2] | Potency [3] | Potency [4] | Potency [5] | Potency [15] | Potency [16] | Potency [17] | Potency [9] | Potency [18] | activity change, positive = activation [19] 0.999% [at 42.5 µM] | Potency [10] | Potency [11] | Potency [12] | Potency [13] | Potency [14]

C=CC1CO1 (stereo not given)
inactive: Potency [1] | Potency [2] | Potency [3] | Potency [5] | Potency [6] | Potency [7] | Potency [17] | outcome [8] | Potency [9] | Potency [10] | Potency [11] | Potency [12] | Potency [13] | Potency [14]

O=C(O)CN(CCN(CC(=O)O)CC(=O)O)CCN(CC(=O)O)CC(=O)O
inactive: activity change, negative = inhibition [1] 2.77% [at 23.6 µM] | viability change, negative = cytotoxic [2] -25% [at 19 µM] | activity change, negative = cytotoxicity [3] -28.8% [at 19 µM] | activity, negative = inhibition [4] -23.7% [at 19 µM] | viability change, negative = cytotoxic [5] 0.226% [at 19 µM] | activity, negative = inhibition [15] 0.933% [at 19 µM] | activation [16] 0.186% [at 19 µM] | activity change, negative = cytotoxicity [7] -7.94% [at 15.8 µM] | activation (H2AX phosphorylation) [17] 1.06% [at 31.6 µM] | activity, negative = inhibition [18] 11.2% [at 19 µM] | activity change, positive = activation [19] 5.66% [at 19 µM] | activity change, negative = cytotoxicity [10] 0.5% [at 15.8 µM] | cytotoxicity [12] 4.99% [at 15.8 µM] | activity change, negative = cytotoxic [13] 0.22% [at 15.8 µM] | cytotoxicity increase [14] 19.7% [at 15.8 µM]

CCc1nnc(NS(=O)(=O)c2ccc(N)cc2)s1
inactive: Potency [1] | Potency [2] | Potency [3] | Potency [20] | Potency [5] | Potency [15] | Potency [16] | Potency [6] | Potency [17] | outcome [8] | Potency [9] | Potency [18] | activity change, positive = activation [19] 2.74% [at 42.5 µM] | Potency [10] | Potency [11] | Potency [12] | Potency [14]

CCN(CC)C(=O)N(CC)CC
inactive: Potency [1] | Potency [2] | Potency [3] | Potency [4] | Potency [5] | Potency [7] | Potency [17] | outcome [8] | Potency [9] | Potency [10] | Potency [11] | Potency [12] | Potency [13] | Potency [14]
